From PubChem BioAssay AID540333 (Southern Research Specialized Biocontainment Screening …, 2011)
Out of some 10,000 compounds screened, about 320 (3.2%) were called active. Only a selection was taken, and actives are over-represented in it overall. Unmarked numbers belong to inactive results. Cut-off read from the data, not from the text of the source: active = CPE inhibition mostly above about 9.1% (no sharp cut-off); inactive = mostly below about 7.2%.

assay: Dengue virus cytopathic effect inhibitors, cell-based, CPE readout, HTS (AID 540333); details: Dengue virus CPE inhibition in host cells, at 20 µM; stronger effect = higher value

| Compound | CPE inhibition |
| --- | --- |
| O=C(NNc1nc(-c2ccc(Cl)cc2)cs1)c1ccco1 | inactive |
| C=CCOC(=O)C1=C(C)NC(SCC(N)=O)=C(C#N)C1c1cccs1 (centres undefined) | 0.32% |
| CCOC(=O)c1ccc(-c2ccc(/C=N/NC(=O)CN(c3ccccc3Cl)S(C)(=O)=O)o2)cc1 | 12.9% (active) |
| O=[N+]([O-])c1cccc(/C=N/Nc2nc(NCc3ccccc3)nc(N3CCOCC3)n2)c1 | 1.39% |
| Cc1cc(C)c2[nH]c(=O)c(CN(Cc3cccs3)C(=S)NCC3CCCO3)cc2c1 (centres undefined) | 2.9% |
| COc1cccc(SCc2noc(C(=O)NCCCN3CCOCC3)c2C(=O)NCCCN2CCOCC2)c1 | 0.255% |
| N#Cc1c(-c2ccccc2)nc(SCC(=O)Nc2ccccc2)[nH]c1=O | inactive |
| Cc1cc(Br)ccc1SCC(=O)OCC(=O)NC(C)c1ccccc1 (centres undefined) | 0.13% |
| O=C(NN1C(=O)/C(=C\c2cccnc2)SC1=S)C(c1ccccc1)c1ccccc1 | inactive |
| CC(C)C(=O)NCCc1c[nH]c2ccccc12 | 0.48% |
| CCCCNC(=O)c1cccc2c(=O)c(C)c(-c3ccccc3)oc12 | inactive |
| COC(=O)c1ccccc1NC(=S)N(Cc1ccc2c(c1)OCO2)Cc1cc2ccc(OC)cc2[nH]c1=O | 23.8% (active) |
| O=C(COC(=O)C12CC3CC(CC(C3)C1)C2)Nc1ccc([N+](=O)[O-])cc1Cl | 1.98% |
| COC(=O)c1c(NC(=O)CN2C(=O)NC(CCc3ccccc3)C2=O)sc2c1CCCCC2 (centres undefined) | 25.6% (active) |
| CC1(C)CC(=NOC(=O)c2ccccc2)CC(C)(C)N1O | 3.8% |
| Nc1ccc(-n2nnnc2CN2CCOCC2)cc1 | 0.25% |
| CC(Sc1nnc(NC2CCCCC2)s1)C(=O)Nc1ccc2c(c1)C(=O)c1ccccc1C2=O (centres undefined) | 11.9% (active) |

| Compound | CPE inhibition |
| --- | --- |
| O=C(NCCCN1CCOCC1)c1onc(CSc2ccc(F)c(F)c2)c1C(=O)NCCCN1CCOCC1 | inactive |
| CCOC(=O)C1=C(C)NC(=S)NC1/C=C/c1ccccc1 (centres undefined) | inactive |
| COc1ccccc1OCCn1cc(/C=C(\C#N)C(=O)NCc2cccs2)c2ccccc21 | 2.51% |
| CCOc1ccc2c(c1)c(N=NC(=N)N)c(O)n2C | 0.04% |
| Cc1ccc(-c2cc3c(n2-c2ccc(C(=O)O)cc2)CCCC3=O)cc1 | inactive |
| CC(Nc1cc(N2CCNCC2)ccc1[N+](=O)[O-])c1ccccc1 (centres undefined) | 0.87% |
| CCOc1ccc(CSC(=N)N)cc1 | 0.245% |
| CC(C)c1ccccc1NC(=O)COC(=O)c1ccc(Cl)c(S(=O)(=O)N2CCCCCC2)c1 | 0.87% |
| COc1ccc([C@H]2CC(=O)C=C(c3ccccc3)C2)cc1 | 3.05% |
| Cc1ccc(NS(=O)(=O)c2ccc(C3CCCCC3)cc2)cc1 | 21.5% (active) |
| COc1ccc(S(=O)(=O)N2CCOCC2)cc1NC(=O)c1cc2c(s1)CCCC2 | 0.62% |
| CCC1CCCCN1C(=O)c1cccc(S(=O)(=O)Nc2cc(C(F)(F)F)ccc2Cl)c1 (centres undefined) | 3.38% |
| N=C(N)SCc1nc2ccccc2c(=O)n1-c1ccccc1 | inactive |
| Cc1ccc(NC(=S)c2ccccc2)cc1 | inactive |
| S=C(NCCc1ccccc1)N/N=C/c1ccccc1Cl | 18.4% (active) |
| Cc1c(C#N)c(N)nc2c3c(sc12)NC(=O)CC3c1ccc(Cl)cc1 (centres undefined) | 0.18% |
| CC(C)(C)c1ccc(S(=O)(=O)N2CCSC2)cc1 | 0.03% |
